PubChem BioAssay AID1159580 (chemical genetic matrix, 2015)
Hit rate of the full screen: of about 5,500 compounds, about 2,000 (36%) were called active. Inconclusive results (about 18%) are left out. Cut-off read from the data, not from the text of the source: active = normalized growth mostly below about 0.91 (no sharp cut-off); inconclusive = no clear call, values can overlap the other calls; inactive = mostly above about 0.92. Some of the results follow.

Assay: chemical genetic growth profiling, strain panel (AID 1159580);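 note: tested at 20 µM; growth read once vehicle control cultures reached saturation at 30 °C; 1 = growth at the plate median or of vehicle wells; lower values mean less growth of the strain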
Details: growth OD

Measured: normalized growth

CN1CC(=O)N=C1N
inactive: S. cerevisiae deletion strains, locus YJR043C, strain POL32, active compounds read low 1.01 | S. cerevisiae deletion strains, locus YJR066W, strain TOR1, active compounds read low 0.902 | S. cerevisiae deletion strains, locus YJR075W, strain HOC1, active compounds read low 1.01 | S. cerevisiae deletion strains, locus YKL009W, strain mrt4, active compounds read low 1.05 | S. cerevisiae deletion strains, locus YKL068W, active compounds read low 0.996 | S. cerevisiae deletion strains, locus YKL085W, strain MDH1 (second series), active compounds read low 0.998 | S. cerevisiae deletion strains, locus YKL085W, strain MDH1, active compounds read low 0.998 | S. cerevisiae deletion strains, locus YKL160W, strain elf1, active compounds read low 1.01 | S. cerevisiae deletion strains, locus YKR001C, strain vps1, active compounds read low 1.01 | S. cerevisiae deletion strains, locus YKR026C, strain gcn3, active compounds read low 0.994 | S. cerevisiae deletion strains, locus YKR091W, strain srl3, active compounds read low 1.02 | S. cerevisiae deletion strains, locus YLL001W, strain dnm1, active compounds read low 1.01 | S. cerevisiae deletion strains, locus YLL026W, active compounds read low 1.02 | S. cerevisiae deletion strains, locus YLL041C, strain sdh2, active compounds read low 1.02 | S. cerevisiae deletion strains, locus YLR027C, strain aat2, active compounds read low 1.03 | S. cerevisiae deletion strains, locus YLR039C, strain RIC1, active compounds read low 1.04 | S. cerevisiae deletion strains, locus YLR058C, strain SHM2, active compounds read low 1.01 | S. cerevisiae deletion strains, locus YLR102C, strain apc9, active compounds read low 0.992 | S. cerevisiae deletion strains, locus YLR113W, strain HOG1, active compounds read low 0.94 | S. cerevisiae deletion strains, locus YLR221C, strain rsa3, active compounds read low 1.05 | S. cerevisiae deletion strains, locus YLR258W, strain gsy2, active compounds read low 1.03 | S. cerevisiae deletion strains, locus YLR262C, strain YPT6 (second series), active compounds read low 1.09 | S. cerevisiae deletion strains, locus YLR262C, strain YPT6, active compounds read low 1.08 | S. cerevisiae deletion strains, locus YLR268W, strain sec22, active compounds read low 0.977 | S. cerevisiae deletion strains, locus YLR320W, strain mms22, active compounds read low 1.07 | S. cerevisiae deletion strains, locus YLR330W, strain CHS5, active compounds read low 1.01 | S. cerevisiae deletion strains, locus YLR342W, strain FKS1 (second series), active compounds read low 0.984 | S. cerevisiae deletion strains, locus YLR342W, strain FKS1, active compounds read low 1.03 | S. cerevisiae deletion strains, locus YLR357W, strain rsc2, active compounds read low 1.01 | S. cerevisiae deletion strains, locus YLR370C, strain arc18, active compounds read low 1.02 | S. cerevisiae deletion strains, locus YLR371W, strain rom2, active compounds read low 0.985 | S. cerevisiae deletion strains, locus YLR384C, strain iki3, active compounds read low 1.01 | S. cerevisiae deletion strains, locus YLR418C, strain cdc73, active compounds read low 0.98 | S. cerevisiae deletion strains, locus YML016C, strain PPZ1, active compounds read low 1.01 | S. cerevisiae deletion strains, locus YML032C, strain rad52, active compounds read low 0.987 | S. cerevisiae deletion strains, locus YML120C, strain ndi1, active compounds read low 1.03 | S. cerevisiae deletion strains, locus YML124C, strain tub3, active compounds read low 0.992 | S. cerevisiae deletion strains, locus YMR058W, strain fet3, active compounds read low 1.04 | S. cerevisiae deletion strains, locus YMR078C, strain ctf18, active compounds read low 1 | S. cerevisiae deletion strains, locus YMR125W, strain sto1, active compounds read low 1.02 | S. cerevisiae deletion strains, locus YMR129W, active compounds read low 1.01 | S. cerevisiae deletion strains, locus YMR205C, strain PFK2, active compounds read low 1.08 | S. cerevisiae deletion strains, locus YMR223W, strain ubp8, active compounds read low 0.992 | S. cerevisiae deletion strains, locus YMR231W, strain pep5, active compounds read low 1.01 | S. cerevisiae deletion strains, locus YMR307W, strain GAS1, active compounds read low 0.998 | S. cerevisiae deletion strains, locus YNL067W, strain RPL9B, active compounds read low 1.01 | S. cerevisiae deletion strains, locus YNL071W, strain lat1, active compounds read low 1.03 | S. cerevisiae deletion strains, locus YNL128W, strain TEP1, active compounds read low 1.04 | S. cerevisiae deletion strains, locus YNL183C, strain NPR1, active compounds read low 0.893 | S. cerevisiae deletion strains, locus YNL209W, strain ssb2, active compounds read low 1.03 | S. cerevisiae deletion strains, locus YNL233W, strain BNI4, active compounds read low 1.01 | S. cerevisiae deletion strains, locus YNL248C, strain rpa49, active compounds read low 1.02 | S. cerevisiae deletion strains, locus YNL250W, strain rad50, active compounds read low 0.996 | S. cerevisiae deletion strains, locus YNL271C, strain bni1, active compounds read low 0.991 | S. cerevisiae deletion strains, locus YNL298W, strain CLA4, active compounds read low 0.988 | S. cerevisiae deletion strains, locus YNL307C, strain MCK1, active compounds read low 0.98 | S. cerevisiae deletion strains, locus YNL322C, strain KRE1 (second series), active compounds read low 1.02 | S. cerevisiae deletion strains, locus YNL322C, strain KRE1, active compounds read low 1.01 | S. cerevisiae deletion strains, locus YNR049C, strain mso1, active compounds read low 1.01 | S. cerevisiae deletion strains, locus YNR052C, strain pop2, active compounds read low 0.991 | S. cerevisiae deletion strains, locus YOL012C, strain htz1 2.03 | S. cerevisiae deletion strains, locus YOL147C, strain pex11, active compounds read low 0.99 | S. cerevisiae deletion strains, locus YOR001W, strain rrp6, active compounds read low 1.02 | S. cerevisiae deletion strains, locus YOR061W, strain CKA2, active compounds read low 1.01 | S. cerevisiae deletion strains, locus YOR069W, strain VPS5, active compounds read low 1.01 | S. cerevisiae deletion strains, locus YOR070C, strain gyp1, active compounds read low 1.03 | S. cerevisiae deletion strains, locus YOR080W, strain dia2, active compounds read low 1.02 | S. cerevisiae deletion strains, locus YOR083W, strain WHI5, active compounds read low 1.01 | S. cerevisiae deletion strains, locus YOR106W, strain vam3, active compounds read low 1.02 | S. cerevisiae deletion strains, locus YOR136W, strain idh2, active compounds read low 0.996 | S. cerevisiae deletion strains, locus YOR144C, strain elg1, active compounds read low 0.997 | S. cerevisiae deletion strains, locus YOR184W, strain ser1, active compounds read low 1.03 | S. cerevisiae deletion strains, locus YOR231W, strain MKK1, active compounds read low 0.964 | S. cerevisiae deletion strains, locus YOR265W, strain rbl2, active compounds read low 1.01 | S. cerevisiae deletion strains, locus YOR270C, strain vph1, active compounds read low 1.11 | S. cerevisiae deletion strains, locus YOR290C, strain snf2, active compounds read low 1.02 | S. cerevisiae deletion strains, locus YOR316C, strain cot1, active compounds read low 0.993 | S. cerevisiae deletion strains, locus YPL051W, strain arl3, active compounds read low 1.02 | S. cerevisiae deletion strains, locus YPL055C, strain LGE1, active compounds read low 1.03 | S. cerevisiae deletion strains, locus YPL078C, strain atp4, active compounds read low 1.02 | S. cerevisiae deletion strains, locus YPL106C, strain sse1, active compounds read low 1.02 | S. cerevisiae deletion strains, locus YPL240C, strain hsp82, active compounds read low 1.02 | S. cerevisiae deletion strains, locus YPL256C, strain CLN2, active compounds read low 0.946 | S. cerevisiae deletion strains, locus YPR119W, strain clb2, active compounds read low 0.991 | S. cerevisiae deletion strains, locus YPR141C, strain kar3, active compounds read low 0.989 | S. cerevisiae deletion strains, locus YPR163C, strain tif3, active compounds read low 0.982 | S. cerevisiae deletion strains, locus YPR167C, strain met16, active compounds read low 0.979 | S. cerevisiae deletion strains, strain wtn01, active compounds read low 0.974 | S. cerevisiae strains, strain wild type, active compounds read low 1.01
